Data reported in ChEMBL document CHEMBL4513146, “CO-ADD screening of Karazin Kharkiv National University (Ukraine) compounds”.
Potency and affinity values are given separately.

system: Cryptococcus neoformans; conditions: Concentration 32 ug.mL-1; ASSAY_TEST Inhibition of Fungal Growth; detection method Resazurin; Absorption (OD600-OD570); plate type 384well; NBS; CORNING #3640

Compound	Inhibition [%]
Cc1cc2nn(CC(=O)Nc3ccc(F)cc3Cl)c(=O)n2c(Nc2ccccc2C)n1	-16.44
O=C(Cn1nc2c(Oc3ccccc3)nccn2c1=O)Nc1ccc2c(c1)OCCO2	-7.17
O=C(Cn1nc2c3sc(N4CCCC4)nc3ncn2c1=O)Nc1ccc(F)c(Cl)c1	-11.29
CCCCN(CC)c1ccc2nnc(CCc3nc(-c4ccc(Br)cc4)no3)n2n1	-10.77
O=C(Cn1nc2c(Oc3ccccc3)nccn2c1=O)Nc1cc(F)ccc1F	-9.47
COc1ccc(NC(=O)Cn2nc3c(N4CCOCC4)nccn3c2=O)c(OC)c1	-16.42
CC(C)CCn1c(=O)c2sccc2n2c(=O)n(Cc3c(F)cccc3Cl)nc12	-27.55
O=C(Cn1nc2c3sc(N4CCCC4)nc3ncn2c1=O)Nc1ccccc1Cl	-9.84
N#CCSc1nnc2c(=O)n(-c3ccc(Br)cc3)ccn12	-7.07
Cc1cccc(NC(=O)Cn2nc3c4cc(-c5ccc(Cl)cc5)nn4ccn3c2=O)c1C	-23.15
C=Cc1ccc(CN(c2ccc(CC)cc2)S(=O)(=O)c2cccn3c(C)nnc23)cc1	-7.66
CCc1nnc2c(S(=O)(=O)N(Cc3cccc(OC)c3)c3ccccc3)cccn12	-9.71
CC(C)NC(=O)CSc1nnc2c(=O)n(Cc3ccc(F)cc3)ccn12	-22.73
COc1cccc(-n2ccn3c(SCC(=O)NCc4ccc(C)cc4)nnc3c2=O)c1	-8.56
O=c1c2sccc2n2c(=O)n(Cc3ccc(F)cc3)nc2n1Cc1cccs1	-26.83
Cc1cc2nn(CC(=O)Nc3cc(F)ccc3F)c(=O)n2c(Nc2ccc(C)c(F)c2)n1	-8.46
O=C(CSc1nnc2c(=O)n(-c3ccccc3)ccn12)N1CCN(c2ccc(F)cc2)CC1	-26.48
Cc1ccc(-n2ccn3c(SCC(=O)Nc4ccc5c(c4)OCCO5)nnc3c2=O)cc1C	-6.74
CCCNC(=O)Cn1nc2nc(Nc3ccc(F)cc3)ccn2c1=O	-13.31
Cc1ccccc1Nc1cc(C)n2c(=O)n(CCc3ccccc3)nc2n1	-4.15

Compound	Inhibition [%]
COc1ccc(NC(=O)Cn2nc3c(Oc4cccc(F)c4)nccn3c2=O)cc1	-6.95
CCOc1ccc(-c2nc(CSc3nc4ccccc4n4c(C)nnc34)c(C)o2)cc1	-16.17
Cc1ccc(-c2cc3c4nn(CC(=O)Nc5cc(Cl)ccc5C)c(=O)n4ccn3n2)cc1C	-8.51
O=C(CSc1nnc2c(=O)n(-c3ccccc3)ccn12)Nc1ccccc1F	-14.95
Cc1ccccc1N1CCN(c2nccn3c(=O)n(CC(=O)NCc4cc(F)cc(F)c4)nc23)CC1	-4.76
COc1ccc(-c2cc3c4nnc(SCC(=O)NCc5ccccc5Cl)n4ccn3n2)cc1	-22.52
O=S(=O)(c1cccn2cnnc12)N(Cc1ccc(F)cc1)c1ccc(F)cc1	-6.17
Cc1nnc2c(=O)n(CC(=O)Nc3ccc(F)cc3F)c3ccccc3n12	-30.11
CC(C)CCn1c(=O)c2sccc2n2c(=O)n(CC(=O)N(C)c3ccccc3)nc12	-16.67
CCc1nnc2c(SCC(=O)Nc3ccc(Br)cc3)nc3ccccc3n12	-6.67
Cc1ccc2c(c1)N(C(=O)Cn1nc3ccc(Sc4ccccc4)nn3c1=O)CCO2	-5.73
COc1cccc(CNC(=O)CSc2nnc3c(=O)n(-c4ccc(F)cc4)ccn23)c1OC	-5.56
CCOc1ccc(N(Cc2cccc(F)c2)S(=O)(=O)c2ccc3nncn3c2)cc1	-4.27
CC(C)Sc1ccc2nn(CC(=O)Nc3ccc(Cl)cc3F)c(=O)n2n1	-18.57
COc1ccc(NC(=O)Cn2nc3ccc(-c4ccc(C)c(C)c4)nn3c2=O)cc1OC	-43
COC(=O)c1ccc(NC(=O)Cn2nc3c(N4CCOCC4)nccn3c2=O)cc1	-14.01
O=c1n(Cc2ccc3c(c2)OCO3)nc2c(S(=O)(=O)N3CCCC3)cccn12	-5.87
CCc1nnc2c(SCC(=O)Nc3ccc(Cl)cc3)nc3ccccc3n12	-3.51
O=C(CCc1nnc2c3cc(-c4ccc(F)cc4)nn3ccn12)N1CCC(Cc2ccccc2)CC1	-13.61
CCC(C)NC(=O)Cn1nc2n(CCC(C)C)c(=O)c3sccc3n2c1=O (stereo not given)	-17.2
